In PubChem BioAssay (NCATS):
Inconclusive results are not listed. Unmarked numbers belong to inactive results. Activity calls are given as the source filed them. Calls follow the shape of the dose curve; as a rule, active = well fitted inhibition curve with a large enough effect; inconclusive = small, poorly fitted or top-dose-only effect; inactive = flat fitted curve, though single readings scatter. *1 amine or outer side, *2 acyl side, *3 side chain or, on linkers, in order; H or OH if unused. Where a SMILES comes first, the peptide text is derived from it. [ ]: non-standard residue; d: D form. The star is where a group is joined. ξ: configuration not given here. X9 = CCC(C)(N*)C(=O)C1CC[C@@H](C(=O)N[C@@H](Cc2ccccc2)C(=O)NCC(=O)O)N1; X8 = O=C([C@@H]1CC(O)CN1[*:1])[*:2]; aIle = CC[C@@H](C)[C@H](N)C(=O)O; Thr(3ξ) = CC(O)[C@H](N)C(=O)O; ξIva = CCC(C)(N)C(=O)O; Aib = CC(C)(N)C(=O)O

target: Glutathione peroxidase 1 (Homo sapiens) (UniProt P07203); experiment: Primary qHTS Assay for Inhibitors of Recombinant Selenoprotein Glutathione Peroxidase 1 (GPX1) (AID 1845191); settings: recombinant GPX1, GR-coupled NADPH fluorescence, 15 min; series mostly up to 27.7 µM; activity, negative = inhibition: at the top concentration; also: nearly all actives have a fitted effect of over 65% in size
Sequence (P07203 whole entry, looked up): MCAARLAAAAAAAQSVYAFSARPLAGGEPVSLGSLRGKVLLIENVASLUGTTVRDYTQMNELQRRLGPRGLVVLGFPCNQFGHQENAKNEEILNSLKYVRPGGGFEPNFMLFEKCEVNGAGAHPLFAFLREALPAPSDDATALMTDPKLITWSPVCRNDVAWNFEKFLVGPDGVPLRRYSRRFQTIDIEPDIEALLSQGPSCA
Source text: Assay Provider: Elias S.J. Arner MD PhD.
Department of Medical Biochemistry and Biophysics
Karolinska Institutet, Solna, Stockholm, Sweden
Selenoprotein glutathione peroxidases (GPX), like the ubiquitously expressed GPX1 and the ferroptosis modulator GPX4, enact their antioxidant activities by reducing hydroperoxides using glutathione. […] GPX1 and GPX4 inhibitors have thus shown promise as anti-cancer agents. Existing inhibitors are often promiscuous, or modulate GPX activity only indirectly, so novel direct inhibitors identified through screening against GPX1 and GPX4 could be valuable. Here, we developed optimized glutathione reductase (GR)-coupled GPX assays for the biochemical high-throughput screen (HTS) of almost 12,000 compounds with known mechanisms of action. Initial hits were triaged using a GR counter-screen, assessed for isoform specificity using a separate GPX2 assay, and were assessed for general selenocysteine-targeting activity using a thioredoxin reductase (TXNRD1) assay. With this suite of assays, we identified novel GPX1/GPX2- and GPX4-specific inhibitors and can here present a validated pipeline for future discovery research for selenoprotein-targeting agents.
SEQUENCE No. (e.g., 1, 2, 3, etc.); […] (e.g., Cells, Incubation, Reagent, etc.); VALUE; DESCRIPTION.
1; Reagent 1; 3 uL; GPx1 enzyme or no enzyme control in 1536-well, black, solid Greiner assay plate.
2; Compound; 25 nL; Kalypsis pin tool (Wako USA) equipped with a 1536-well pin head.
3; Incubation; 30 min; room temperature.
4; Reagent 2; 1 uL; 10 nM GPX1, 1 mM GSH, 0.5 mM CHP, 0.5 mM NADPH, 100 nM GR, 0.01% BSA substrate
5; Detection; Fluorescence; ViewLux microplate reader, excitation 340 nm and emission 450 nm.
6; Incubation; 15 min; room temperature.
7; Detection; Fluorescence; ViewLux microplate reader, excitation 340 nm and emission 450 nm.
NOTES (numbers refer to Sequence numbers above)
1. 3 uL of 16.66 nM GPX1 and 0.016% BSA in assay buffer (50 mM Tris-HCl, 2 mM EDTA (pH 7.5), 150 mM NaCl) was added to columns 3-48 of 1536-well assay plates using a BioRAPTR Flying Reagent Dispenser (Let's Go Robotics (LGR), Carlsbad, CA). A no-enzyme control (0.01% BSA in TES assay buffer) was added to columns 1-2.
2. 25 nL of test compounds and DMSO controls were added to each well with a pin tool (Kalypsys).
3. The assay plates were incubated for 30 minutes at room temperature.
4. 1 uL of master mix (500 nM glutathione reductase (GR), 5 mM reduced glutathione (GSH), 2.5 mM NADPH in assay buffer) was added. 1 uL of cumene hydroperoxide (CHP) ([2.5 mM] in 50% EtOH) was then added within 5 minutes to initiate the reaction. Final concentrations were: 10 nM GPX1, 1 mM GSH, 0.5 mM CHP, 0.5 mM NADPH, 100 nM GR, 0.01% BSA.
5. Initial fluorescence readout (t=0) at 340/450 nm was measured using a ViewLux multimodal detector (PerkinElmer, Waltham, MA).
7. Endpoint fluorescence readout (t=15) at 340/450 nm was measured 15 min after room temperature incubation.

Row | Compound | outcome | activity, negative = inhibition | Potency
1 | CCC/C=C1\OC(=O)C2=C1CCC(O)C2O (stereo not given) | inactive [at 48.8 µM] |  | 
2 | C/C(=C\CCC(C)(C)O)CCO[C@@H]1O[C@H](CO[C@@H]2O[C@@H](C)[C@H](O)[C@@H](O)[C@H]2O)[C@@H](O)[C@H](O)[C@H]1O |  | -15.8% | 
3 | O=C(CCCCC1CCCCC1)N1CCC(c2cnc[nH]2)CC1 |  | 1.02% [at 48.8 µM] | 
4 | CC(=O)O[C@H]1C[C@@H](O)C(C)(C)C2C[C@@H](OC(C)=O)[C@@]3(C)C4=CCC(C(CO)CC(O)C5OC5(C)C)[C@]4(C)CCC3[C@]21C (stereo not given in full) | inactive [at 15.3 µM] |  | 
5 | C[C@@H]1O[C@@H](O[C@@H]2[C@@H](O)[C@H](O[C@H]3[C@H](O[C@H]4CC[C@@]5(C)C(CC[C@]6(C)C5CC=C5[C@@H]7CC(C)(C)CC[C@]7(C(=O)O[C@@H]7O[C@H](CO)[C@@H](O)[C@H](O)[C@H]7O)CC[C@]56C)C4(C)C)O[C@H](C(=O)O)[C@@H](O)[C@@H]3O)OC[C@H]2O)[C@H](O)[C@H](O)[C@H]1O (stereo not given in full) | inactive [at 15.3 µM] |  | 
6 | COc1cc(/C=C/CO[C@@H]2O[C@H](CO)[C@@H](O)[C@H](O)[C@H]2O)cc(OC)c1O[C@@H]1O[C@H](CO)[C@@H](O)[C@H](O)[C@H]1O |  | -2.88% | 
7 | CC(=O)OC12CC(C)C(OC(=O)c3ccccc3)C1/C=C(/C)C(OC(=O)c1ccccc1)CC(=O)C(C)(C)/C=C/C(C)C2=O (stereo not given) |  | -14.5% [at 15.3 µM] | 
8 | COc1ccc(O[C@@H]2O[C@H](CO)[C@@H](O)[C@H](O)[C@H]2O)cc1OC | inactive |  | 
9 | CC1=C2CC(C)(C)CC2C(O)C2=C(C1)C(=O)OC2O (stereo not given) | inactive [at 48.8 µM] |  | 
10 | OC[C@@]1(O)CO[C@@H](OC[C@H]2O[C@@H](OCc3ccccc3)[C@H](O)[C@@H](O)[C@@H]2O)[C@@H]1O |  | -6.73% | 
11 | Cc1ccc(-n2nc(C(C)(C)C)cc2NC(=O)Nc2cc(COc3cccnc3)[nH]n2)cc1 |  | 2.01% [at 48.8 µM] | 
12 | COC(=O)C1=CO[C@@H](O[C@@H]2O[C@H](CO[C@@H]3O[C@H](CO)[C@@H](O)[C@H](O)[C@H]3O)[C@@H](O)[C@H](O)[C@H]2O)[C@@H]2C(CO)=CC[C@H]12 |  | -15.4% | 
13 | C[C@@H]1C[C@@H](O)[C@@]23CO[C@]2(CO)C[C@@H](O)CC3[C@@]12CC(c1ccoc1)OC2=O (stereo not given in full) | inactive |  | 
14 | CC(=O)OC1C(CO)OC(O[C@H]2[C@H](OC(=O)[C@]34CCC(C)(C)C[C@H]3C3=CCC5[C@@]6(C)CC[C@H](O[C@@H]7O[C@H](C(=O)O)[C@@H](O)[C@H](O[C@@H]8OC[C@@H](O)[C@H](O)[C@H]8O)[C@H]7O[C@@H]7O[C@H](CO)[C@H](O)[C@H](O)[C@H]7O)[C@@](C)(C=O)C6CC[C@@]5(C)[C@]3(C)C[C@H]4O)O[C@H](C)[C@H](OC3OC(C)C(OC4OCC(O)C(O)C4O)C(O)C3O)[C@@H]2O)C(O)C1O (stereo not given in full) |  | -8.51% [at 9.52 µM] | 
15 | COCC1OC(n2cnc3c(=O)[nH]cnc32)C(O)C1O (stereo not given) |  | -7.82% [at 48.8 µM] | 
16 | COc1cnc(-n2cnc(C)n2)c2[nH]cc(C(=O)C(=O)N3CCN(C(=O)c4ccccc4)CC3)c12 |  | -0.984% [at 48.8 µM] | 
17 | COc1ccc2[nH]c(S(=O)Cc3ncc(C)c(OC)c3C)nc2c1 (stereo not given) | inactive [at 48.8 µM] |  | 
18 | CC[C@@H](C)[C@H](NC(=O)C(C)(C)NC(=O)[C@H](CCC(N)=O)NC(=O)C(C)(CC)NC(=O)[C@H](Cc1c[nH]c2ccccc12)NC(C)=O)C(=O)N[C@H](C(=O)NC(C)(C)C(=O)N[C@@H](CC(C)C)C(=O)NC(C)(C)C(=O)N1CCC[C@H]1C(=O)N[C@@H](CCC(N)=O)C(=O)NC(C)(C)C(=O)N1CC(O)C[C@H]1C(=O)NC(C)(CC)C(=O)C1CC[C@@H](C(=O)N[C@@H](Cc2ccccc2)C(=O)NCC(=O)O)N1)C(C)O (stereo not given in full) (Ac-W[ξIva]Q[Aib][aIle][Thr(3ξ)][Aib]L[Aib]PQ[Aib][X8]-X9) |  | -32.2% [at 9.52 µM] | 
19 | C[C@@]1(C(=O)O)CCC[C@@]2(C)C3=CC[C@H]4C[C@@]3(CC[C@H]12)CC4(O)CO (stereo not given in full) | inactive |  | 
20 | CCC(CC)CC1(C(=O)Nc2ccccc2SC(=O)C(C)C)CCCCC1 |  |  | inactive

Row | Compound | outcome | activity, negative = inhibition | Potency
21 | CC(C)[C@@](O)(c1ccc2cc(OC(F)F)c(OC(F)F)cc2c1)c1cn[nH]n1 |  | -6.35% [at 48.8 µM] | 
22 | C=C1CCC2(OC1)OC1CC3C4CC=C5CC(O)CC(O[C@@H]6OC[C@H](OC(=O)C(O)C(C)CC)[C@H](O)[C@H]6O[C@@H]6O[C@@H](C)[C@H](O)[C@@H](O)[C@H]6O)C5(C)C4CCC3(C)C1C2C (stereo not given in full) |  | -16.3% [at 15.3 µM] | 
23 | CC1(C(=O)O)CCCC2(C)C3CC4C5CC3(CCC12)CC45C (stereo not given) |  | -13% [at 48.8 µM] | 
24 | CC(C)N(CCCNC(=O)Nc1ccc(C(C)(C)C)cc1)C[C@H]1O[C@@H](n2ccc3c(N)ncnc32)[C@H](O)[C@@H]1O |  |  | inactive
25 | O=C(/C=C/c1ccc(O)cc1)OCC1OC(O)C(OC2OC(CO)C(O)C(O)C2O)C(O)C1O (stereo not given) |  | 4.88% | 
26 | CC(=O)OC1CC2C(C)(C)C(=O)C=CC2(C)C2CC(=O)C3=C(CCC3C3=CC(O)OC3=O)C12C (stereo not given) | inactive |  | 
27 | Cc1c(C)c(NCC(=O)N(C)C2CCN(Cc3ccc(C(N)=O)cc3)CC2)c(C)c(C)c1N | inactive [at 48.8 µM] |  | 
28 | COc1cc(O)c2c(c1)C1(OC2=O)C(C)=CC(=O)C1O (stereo not given) |  | 4.32% [at 48.8 µM] | 
29 | OCC1=C[C@@H](O)[C@@H]2C=CO[C@@H](O[C@@H]3O[C@H](CO)[C@@H](O)[C@H](O)[C@H]3O)[C@H]12 |  | -8.92% | 
30 | CCC(C)/C=C(C)/C=C/C1=CC2=C(Cl)C(=O)C(C)(OC(C)=O)C(=O)C2=CN1C(CC(=O)O)C(=O)O (stereo not given) |  | -19.3% | 
31 | C=C(COC(=O)CC(C)C)C1Cc2cc(C(C)=O)ccc2O1 (stereo not given) |  | 0.0599% [at 48.8 µM] | 
32 | COC(=O)C1=COC(OC2OC(CO)C(O)C(O)C2O)C2C(COC(=O)/C=C/c3ccc(O)cc3)C(O)C(O)C12 (stereo not given) | inactive |  | 
33 | CC(=O)/C=C/C1(O)C(C)CC(O[C@@H]2O[C@H](CO)[C@@H](O)[C@H](O)[C@H]2O)CC1(C)C (stereo not given in full) | inactive |  | 
34 | C/C=C(\C)C(=O)O[C@H]1C=CC(=O)O[C@H]1/C=C/[C@H](O)[C@@H](C)O |  | -8.82% [at 48.8 µM] | 
35 | COc1cc(C(CO)CO[C@@H]2O[C@H](CO)[C@@H](O)[C@H](O)[C@H]2O)ccc1O (stereo not given in full) |  | -1.86% | 
36 | CC(=O)OCC1=CCC2C(C)(C)CCCC2(C)C12CCC(C)(CC(=O)O)O2 (stereo not given) |  | -15.2% | 
37 | CC(O)C(=O)/C=C/C=C/C(=O)OC1C=C2COC(=O)C2(O)C2(C)CCCC(C)(C)C12 (stereo not given) | inactive |  | 
38 | COc1ccc(/C=C/C(=O)N2CCCC2)cc1 |  | -19.6% [at 48.8 µM] | 
39 | CSC(=O)OCC1=C[C@@H]2OC(=O)C3=CO[C@@H](O[C@@H]4O[C@H](CO)[C@@H](O)[C@H](O)[C@H]4O)[C@H]1[C@@H]32 |  | -6.82% | 
40 | C[C@H](/C=C/[C@@]1(O)[C@H](C)CC(=O)CC1(C)C)O[C@@H]1O[C@H](CO[C@@H]2OC[C@@H](O)[C@H](O)[C@H]2O)[C@@H](O)[C@H](O)[C@H]1O |  | 0.0064% | 
